# Assay results taken from PubChem BioAssay (NCI).
# This is part of a sample that, as a whole, favours compounds with a hit. Of some 83,000 tested, about 20% had one in any assay.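 Interpretation: 100, growth as untreated; towards 0, rising growth inhibition; 0, no net growth; 0 to -100, cell death. Compounds scoring below 10 were considered active.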 A number with no mark means an inactive call. Activity calls are given as the source filed them.
# System: PC-3 prostate
# Assay: NCI-60 one-dose screen, 48 h (100 = growth as untreated, 0 = no growth, -100 = all killed)
# Details: 10 µM unless noted
row,SMILES,growth
1,CS(=O)(=O)Nc1cc(-c2ccc3ncnc(Nc4ccc5c(cnn5Cc5ccccn5)c4)c3c2)cnc1Cl,72.8%
2,CO[C@H]1/C=C(/C)CCC[C@H](C)[C@H](O)[C@@H](C)C(=O)C(C)(C)[C@@H](O)CC(=O)O[C@@H]1/C(C)=C/c1csc(C)n1,26.6%
3,COc1ccc2nc3ccc(OC)cc3c(SCCCN)c2c1,65.6%
4,CCCCCCCCCCCCCCCC(N)c1ccccc1 (stereo not given),5.14% (active)
5,CC1=C(Nc2ccc(N3CCN(C)CC3)cc2)C(=O)c2cncnc2C1=O,21.7%
6,CN(C)c1ccc(/C=C/C(=O)c2ccc(-n3cc(CN4CCN(c5cc6c(cc5F)c(=O)c(C(=O)O)cn6C5CC5)CC4)nn3)cc2)cc1,57.4%
7,CCN(CC)c1nc(SCc2ccccc2Cl)ncc1C,89.9%
8,CCN1CCN(Cc2cn(CC(=O)Nc3ccc4c(ccn4Cc4ccccc4)c3)nn2)CC1,96.4%
9,O=C(O)[C@@H]1c2ccccc2-c2ccccc2[C@H]1C(=O)O,90.9%
10,O=C1CC(N2C(=O)/C(=C/C(Cl)=C\c3ccc([N+](=O)[O-])cc3)SC2=S)C(=O)N1c1ccc(Cl)cc1 (stereo not given),-5.48% (active)
11,CCc1ccc(Oc2cn[nH]c2-c2ccc(OCCc3ccc(F)cc3)cc2O)cc1,72.2%
12,CC1(C)CCC(S(=O)(=O)c2ccc3c(c2)/C(=N\O)c2cc(S(=O)(=O)N4CCC(O)(c5cccc(C(F)(F)F)c5)CC4)ccc2-3)CC1,-71.5% (active)
13,Cc1cc(Cl)ccc1Nc1nc(C(F)(F)F)ccc1C(=O)N/N=C/c1ccc([N+](=O)[O-])cc1,-43.7% (active)
14,CCOC(=O)c1[nH]c(=O)c2c(C)nc(-c3ccccc3)cc2c1O,72.1%
15,Oc1ccc(CN2CCC(N3CCCCC3)CC2)c2cccnc12,17.9%
16,COc1cccc([C@H]2c3[nH]c4ccccc4c3C[C@H]3C(=O)N(CCCCCCC(=O)NO)CC(=O)N23)c1,42.5%
17,C=CC(=O)NCc1ccc(Nc2nccc(-c3ccc(N4CCCC4)c(C#N)c3)n2)cc1,32.4%
18,CC1=C(C(=O)OC(C)C)C(c2ccc3c(c2)OCO3)NC(=S)N1 (stereo not given),86%
19,CCOC(=O)Cn1c(O)c(N=Nc2ccc(S(N)(=O)=O)cc2)c2cc(Br)ccc21,70.8%
20,O=C(Cn1c2c(c3ccccc31)CCCC2)Nc1ccc(-c2nc3ccccc3s2)cc1,94.7%

row,SMILES,growth
1,COC(C(=O)[C@@H](O)[C@@H](C)O)[C@@H]1Cc2cc3cc(O[C@H]4C[C@@H](O[C@H]5C[C@@H](O)[C@H](O)C(C)O5)[C@H](O)C(C)O4)c(C)c(O)c3c(O)c2C(=O)[C@H]1O[C@H]1C[C@@H](O[C@H]2C[C@@H](O[C@H]3C[C@@H](O)[C@H](OC)C(C)O3)[C@@H](O)C(C)O2)[C@H](O)C(C)O1 (stereo not given in full),11.2%
2,CCCCCCCCn1ccc2cc(NC(=O)CN3CCN(c4nc(C)cc(Cl)n4)CC3)ccc21,75.6%
3,COc1ccc(/C=N/NC(=O)CCN2c3ccccc3Sc3ccccc32)cc1,61.4%
4,CNC(=O)c1cc(Oc2ccc3c(c2)sc2nc(-c4cc(OC)c(OC)c(OC)c4)cn23)ccn1,34.3%
5,CCCCCCNC(=O)Oc1ccc(/C(=C(/C)Cc2ccc(OC)cc2)c2ccc(OCCCN(C)C)cc2)cc1,24.3%
6,Cn1ccnc1C(=O)C(=O)Nc1ccc(CC(=O)Nc2ccccc2)cc1,107%
7,C=CCc1c(O)c(C(=O)/C=C/c2ccc(Cl)cc2)c(OC)c2ccoc12,30.9%
8,C=C(CNCCc1ccc(O)cc1)[C@@H]1CC[C@]2(CO)CC[C@]3(C)[C@H](CC[C@@H]4[C@@]5(C)CCC(NCCO)C(C)(C)[C@@H]5CC[C@]43C)[C@@H]12 (stereo not given in full),-20.1% (active)
9,CCOC(=O)CNP(=O)(OC[C@@H](Cc1ccccc1)NC(=O)c1cc2ccccc2s1)Oc1ccccc1 (stereo not given in full),85.5%
10,COc1ccc(OC)c(C(=O)/C=C/c2cc3c(c(OC)c2OC)OCO3)c1,61.8%
11,C=C(C)[C@@H]1CC[C@]2(C)[C@H](CC=C3[C@@H]4[C@H](C)[C@@H](C)CC[C@]4(CO)CC[C@]32C)[C@@]1(C)CCCN,11%
12,O=C1/C(=C/c2ccc(F)cc2)COc2ccc(O)cc21,89.2%
13,CN(CCn1sc(=O)n(Cc2ccccc2)c1=O)Cc1ccc2c(Cl)cc(Cl)c(O)c2n1,35.5%
14,CCN(CC)CCOc1ccc(C(=C(C)c2ccc(Cl)cc2)c2ccc(OCCN(CC)CC)cc2)cc1,-59.3% (active)
15,CC(=O)OC[C@]12CCC(C)(C)C[C@H]1[C@@]1(O)[C@H](O)C[C@@H]3[C@@]4(C)CCCNC(C)(C)[C@@H]4CC[C@@]3(C)[C@]1(C)CC2,102%
16,Cc1ccc(CNc2ccc(Cl)cc2NCc2ccc(C)c(O)c2)cc1O,7.21% (active)
17,COc1ccc(C(=O)C2C(c3ccc(OC)cc3)CN(C)C23C(=O)Nc2ccccc23)cc1 (stereo not given),75.3%
18,O=C(O)CCCN1C(=O)/C(=C/C(Cl)=C/c2ccccc2)SC1=S,36.5%
19,O=C1/C(=C/c2ccc(Cl)cc2)COc2ccc(O)c(O)c21,-6% (active)
20,COc1cc(CNC(=O)/C=C/C=C/c2ccc3c(c2)OCO3)ccc1OCc1cn(-c2ccc(C)c(C)c2)nn1,75.1%
